Among the data in PubChem BioAssay (NCATS) are Potency and activity change, negative = cytotoxic values, retold here.

Structures are written as SMILES. Inconclusive results are not listed. Entries that show only a call come without a potency. Unmarked numbers belong to inactive results. Calls of active or inactive are those of the source. Calls follow the shape of the dose curve; as a rule, active = well fitted cell-killing curve with a large enough effect; inconclusive = small, poorly fitted or top-dose-only effect; inactive = flat fitted curve, though single readings scatter.
Potency is read from the fitted curve at half-maximal effect.

A short description of the assay: qHTS of pediatric cancer cell lines to identify multiple opportunities for drug repurposing: Primary screen for TC32 cells (AID 1347089). Also: nearly all actives have a fitted effect of over 60% in size. The note with it: TC32 Ewing sarcoma viability, CellTiter-Glo luminescence, 48 h; series mostly up to 45.8 µM. From the text: Drug repurposing or repositioning has been offered as a strategy for drug development in oncology programs. This approach has special potential for childhood cancers and other rare or orphan diseases, where the expected return on new drug development has been a disincentive to pharmaceuticals.
In this project we exploit the poly-pharmacology of drugs to discover new indications via phenotypic screening of a panel of 19 well-characterized cell lines derived from solid tumors seen in children and adolescents. The goal is to identify approved drugs with previously unrecognized anticancer properties that has the potential to reveal new mechanisms and biological processes involved in carcinogenesis or drug resistance. We employed a titration-based paradigm (quantitative high-throughput screening or qHTS), where all compounds were tested at multiple concentrations for their effect on cell viability. Concentration-response curves (CRCs) were derived directly from the primary screen, and both potency and efficacy values were used to identify compounds with robust bioactivity profiles. We screened the NIH Chemical Genomics Center (NCGC) Pharmaceutical Collection (NPC) and Mechanism Interrogation Plate (MIPE) small molecule collections of approved and investigational compounds against these cell lines; and measured metabolically active cells after 48 hours of compound treatment as a proxy for cell viability.
Assay Submitter: Nathalia J. Martinez, National Center for Advancing Translational Sciences, National Institutes of Health, Rockville, MD, USA; email: natalia.martinez@nih.gov
[1] Shen, M et al. Quantitative high-throughput phenotypic screening of pediatric cancer cell lines identifies multiple opportunities for drug repurposing. Oncotarget 2017 Dec 19;9(4):4758-4772. PMID 29435139.
The cells were obtained from University of North Carolina (UNC), Pediatric Preclinical Testing Program (PPT), and Coriell Institute (CI).
qHTS cell viability assay:
Cells were assayed in growth media at a density of 500-1,000 cells/well. Five microliters of cells were dispensed into 1,536-well, white, solid-bottom, TC-treated plates (Greiner Bio One) using a multidrop dispenser and incubated at 37 degrees C, 5% CO2, under a humidified atmosphere for 5 hours. Twenty-three nanoliters of compounds and controls (neutral control DMSO or positive control bortezomib at final concentration of 2.3 uM) were subsequently transferred by Kalypsys pintool. For primary screens, the MIPE collection was tested at 11-point dilutions (final concentrations range from 0.78 nM to 46 µM) and the NPC collection at 8-point dilutions (final concentrations range from 0.59 nM to 46 µM). Compounds tested in follow-up screens were assayed at 11-point dilutions. Cells were incubated for 48 hours, followed by addition of 3 uL of CellTiter-Glo (Promega). After a 15min incubation at room temperature, samples were analyzed for luminescence intensity using a ViewLux High-throughput CCD imager equipped with clear filters.
For the compound `CCN1CCc2nc(N)oc2CC1`, the Potency result is “inactive”. On the same count and under the same terms, in the case of `CCn1ccnc1CC1COc2ccccc2O1` (stereo not given) it was “inactive”; in that of `COCCOC(=O)C1=C(C)NC(C)=C(C(=O)OC(C)C)C1c1cccc([N+](=O)[O-])c1` (stereo not given), “inactive”. The same measure, in the same setting: the same measure for `C[C@]12C=CC(=O)C=C1CC[C@H]1[C@@H]3C[C@@H](O)[C@](O)(C(=O)CO)[C@@]3(C)C[C@H](O)[C@@]12F`: “inactive”; for `C#CCN(C)CCCOc1ccc(Cl)cc1Cl`: “inactive”. The same measure, in the same setting: the same measure for `C[N+](C)(C)CCCCCCCCCC[N+](C)(C)C`: “inactive”; for `CN(C)C(=O)Oc1ccc[n+](C)c1`: “inactive”; for `N[C@@H](COP(=O)(O)O)C(=O)O`: “inactive”. Consider `CCOC(=O)C1=C(C)NC(C)=C(C(=O)OC)C1c1cccc([N+](=O)[O-])c1` (stereo not given), for which the Potency result is “inactive”. On the same count and under the same terms, the same measure for `CN(C)CCN(Cc1cccs1)c1ccccn1`: “inactive”; for `CCO/C([O-])=N/c1c[n+](N2CCOCC2)no1`: “inactive”; for `CCCCNC(=O)NS(=O)(=O)c1ccc(C)cc1`: “inactive”. Same read-out and setting: the same measure for `CC[N+](C)(C)c1cccc(O)c1`: “inactive”; for `CN(C)CC[C@@H](c1ccc(Br)cc1)c1ccccn1`: “inactive”. Take `CN1CCN(CC(=O)N2c3ccccc3C(=O)Nc3cccnc32)CC1`: the activity change, negative = cytotoxic was 4.32% [at 4.81 µM].

As for `CCNC(=O)N1CCN(CCCC(c2ccc(F)cc2)c2ccc(F)cc2)CC1`, the Potency result is “inactive”. The same measure, in the same setting: the same measure for `CN(C)CCCN1c2ccccc2Sc2ccccc21`: “inactive”. Same read-out and setting: the same measure for `CCN1CCC[C@H]1CNC(=O)c1c(O)c(Cl)cc(Cl)c1OC`: “inactive”; for `FC(F)(F)c1ccccc1-n1ccnc1`: “inactive”; for `CCc1c(C)[nH]c2c1C(=O)C(CN1CCOCC1)CC2` (stereo not given): “inactive”.

In the case of `C[N+](C)(C)CCOC(N)=O`, the Potency entry is “inactive”. Same read-out and setting: the same measure for `COc1ccc(CCN(C)CCCC(C#N)(c2cc(OC)c(OC)c(OC)c2)C(C)C)cc1OC` (stereo not given): “inactive”.

With `NC/C=C/C(=O)O`, the Potency entry was “inactive”. The same measure, in the same setting: the same measure for `C=CCc1ccccc1OCC(O)CNC(C)C` (stereo not given): “inactive”; for `Cc1ccc(/C(=C\CN2CCCC2)c2ccccn2)cc1`: “inactive”.

For `CN1CCN(C2=Nc3ccccc3Oc3ccc(Cl)cc32)CC1`, the Potency result was “inactive”. For `CC(=O)Oc1cc(C(C)C)c(OCCN(C)C)cc1C`, the Potency entry is “inactive”.

With `CN(C(=O)CCCOc1ccc2[nH]c(=O)ccc2c1)C1CCCCC1`, the Potency result is “inactive”. On the same count and under the same terms, in the case of `COc1ccc2c(c1OC)C(=O)O[C@@H]2[C@H]1c2c(cc3c(c2OC)OCO3)CCN1C` it was “inactive”; in that of `CCCNC(C)C(=O)Nc1ccccc1C` (stereo not given), “inactive”.

In the case of `CCCCOCCOCCOCc1cc2c(cc1CCC)OCO2`, the Potency result was “inactive”.

`Cc1nc2c([nH]1)c(=O)n(C)c(=O)n2Cc1ccco1`: the Potency entry was “inactive”. Still for that read-out and setting: the same measure for `Cc1ccc(=O)n(-c2ccccc2)c1`: “inactive”; for `NS(=O)(=O)c1cc2c(cc1Cl)NC(C1CC3C=CC1C3)NS2(=O)=O` (stereo not given): “inactive”; for `O=C(CCNNC(=O)c1ccncc1)NCc1ccccc1`: “inactive”. The same measure, in the same setting: in the case of `C[C@]12CCC(=O)C=C1CC[C@@H]1[C@@H]2C(=O)C[C@@]2(C)[C@H]1CC[C@]2(O)C(=O)CO` it was “inactive”. Same read-out and setting: in the case of `CC1=C(C)C(=O)C(CCCCC#CCCCC#CCO)=C(C)C1=O` it was “inactive”; in that of `O=C(O)CP(=O)(O)O`, “inactive”. Regarding `OCCN1CCN(CCCN2c3ccccc3C=Cc3ccccc32)CC1`, the Potency entry was “inactive”. The same measure, in the same setting: the same measure for `C[n+]1cc2c3c(ccc2c2ccc4cc5c(cc4c21)OCO5)OCO3`: 3.25 µM (active).
